This is part of a sample that, as a whole, favours compounds with a hit. Of some 79,000 tested, about 15% had one in any assay. Unmarked numbers belong to inactive results. The source made the active and inactive calls. Rule as the data show it: active = growth inhibition above about 70%; inactive = the rest.
Legend:
[1] = NCI Yeast Anticancer Drug Screen. Data for the rad50 strain (AID 155);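 also: 0% = growth of vehicle-only cultures of the same strain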; conditions: S. cerevisiae rad50 strain growth inhibition, active compounds read high
Method in brief: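 Yeast carrying a defined DNA repair defect were exposed to test compounds, and growth was compared with vehicle-treated controls to give percent inhibition.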

[2] = NCI Yeast Anticancer Drug Screen. Data for the mec2-1 strain (AID 157); conditions: S. cerevisiae mec2-1 strain, active compounds read high
Method in brief: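 Growth inhibition is read against vehicle-treated controls after compound exposure of the mec2-1 yeast strain, which is defective in DNA damage repair or cell cycle control.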

[3] = NCI Yeast Anticancer Drug Screen. Data for the sgs1 mgt1 strain (AID 161);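 also: 0% = growth of cultures given vehicle only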; conditions: S. cerevisiae sgs1 mgt1 strain, active compounds read high
Method in brief: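 Yeast cells carrying a defined DNA-repair defect were exposed to test compounds. Growth inhibition was measured relative to vehicle-treated controls.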

[4] = NCI Yeast Anticancer Drug Screen. Data for the cln2 rad14 strain (AID 165);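 also: 0% = growth equal to vehicle treated cultures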; conditions: S. cerevisiae cln2 rad14 strain, active compounds read high
Method in brief: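 Growth inhibition, relative to vehicle-treated controls, is the read-out. The test organism is a yeast strain with defined genetic alterations, cln2 rad14.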

[5] = NCI Yeast Anticancer Drug Screen. Data for the bub3 strain (AID 167); conditions: S. cerevisiae bub3 mutant strain, active compounds read high
Method in brief: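 Compounds were applied to a genetically altered yeast strain carrying a cell-cycle control defect. Growth inhibition was scored against vehicle-treated controls.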

[6] = NCI Yeast Anticancer Drug Screen. Data for the mlh1 rad18 strain (AID 175); conditions: S. cerevisiae mlh1 rad18 strain growth inhibition, active compounds read high
Method in brief: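 Cells of a genetically altered yeast strain, deficient in DNA damage repair, were treated with compound. Their growth was then compared with that of vehicle-treated cultures to give inhibition.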

[7] = at 5.0 µM (retest, dose inferred, filed as 0.5)
[8] = at 50.0 µM (retest, dose inferred, filed as 5.0)

SMILES | growth inhibition [1, 7] [%] | growth inhibition [1, 8] | growth inhibition ([1]; at 50.0 µM) | growth inhibition [2, 7] | growth inhibition [2, 8] | growth inhibition ([2]; at 50.0 µM) | growth inhibition [3, 7] | growth inhibition [3, 8] | growth inhibition ([3]; at 50.0 µM) | growth inhibition [4, 7] [%] | growth inhibition [4, 8] | growth inhibition ([4]; at 50.0 µM) | growth inhibition [5, 7] [%] | growth inhibition [5, 8] | growth inhibition ([5]; at 50.0 µM) | growth inhibition [6, 7] | growth inhibition [6, 8] | growth inhibition ([6]; at 50.0 µM)
O=C(c1ccc(Cl)cc1)c1ccc(OCCCOc2ccc(C(=O)c3ccc(Cl)cc3)cc2)cc1 | -14 | -32% | 17.5% | -13% | 2% | -16.1% | -18% | -4% | -2.15% | -30 | -7% | 38.1% | -14 | -14% | -14.6% | -22% | -26% | -1.7%
CCCCCCCCCCCCCCCCCC[n+]1cccc(C(=O)c2ccccc2)c1 | 58 | 99% (active) | 99.3% (active) | 92% (active) | 100% (active) | 99.5% (active) | 97% (active) | 99% (active) | 99.5% (active) | 56 | 98% (active) | 97.3% (active) | 68 | 99% (active) | 98.7% (active) | 98% (active) | 99% (active) | 99.5% (active)
O=[N+]([O-])C1(CO)COC(CCc2ccccc2)OC1 (configuration not stated) | -2 | 5% | 67.7% | 0% | 3% | 78.2% (active) | 2% | 5% | 82.3% (active) | 2 | 3% | 97.5% (active) | -2 | -3% | 65.5% | 0% | 3% | 98.4% (active)
NNc1c(Cl)cc(Cl)cc1Cl | 44 | 93% (active) | 98.2% (active) | -16% | 97% (active) | 98.9% (active) | 12% | 94% (active) | 99.7% (active) | 21 | 43% | 97.8% (active) | 67 | 93% (active) | 99.2% (active) | 51% | 97% (active) | 99.7% (active)
O=C(Cn1nnc2ccccc21)N1CCN(c2ccccc2)CC1 | -2 | 3% | 32.8% | 4% | 3% | 33.8% | -1% | 5% | -2.35% | -6 | 3% | 43.8% | -1 | 1% | 14.9% | -3% | 3% | -7.75%
O=C1C=C(c2ccccc2)O/C1=C\C(=O)c1ccc(Cl)cc1 | 48 | 48% | 89.3% (active) | 43% | 43% | 90.9% (active) | 54% | 54% | 86.4% (active) | 14 | 14% | 87.5% (active) | 22 | 22% | 88% (active) | 44% | 44% | 84.5% (active)
Oc1ccc(N(Cc2ccccc2)Cc2ccccc2)cc1 | 4 | 47% | 98.2% (active) | 4% | 58% | 97.9% (active) | 6% | 40% | 98.4% (active) | 0 | 93% (active) | 97.7% (active) | 7 | 89% (active) | 97.6% (active) | 6% | 69% | 97.3% (active)
Nc1nc(-c2ccc(Cl)cc2)cs1 | -20 | 94% (active) | 98% (active) | 4% | 91% (active) | 97.4% (active) | 8% | 91% (active) | 98.2% (active) | -44 | 92% (active) | 97% (active) | -29 | 90% (active) | 97.8% (active) | -30% | 97% (active) | 97.7% (active)
CC(=O)CC1(O)C(=O)Nc2ccc(Br)cc21 (configuration not stated) | 1 | -2% | 39% | 0% | -3% | 6.3% | -2% | 1% | 10.8% | -3 | 8% | 60.1% | 6 | 2% | 0.8% | -5% | -8% | 5.25%

Reference: PubChem BioAssay (NCI)
